Assay outcomes deposited in PubChem BioAssay by several laboratories.
NLRP3 yeast inh: inhibitors of NALP3 inflammasome in yeast | Yeast reconstituted NLRP3/ASC/caspase-1, beta-gal luminescence, 24 h | inhibition, % at 10 µM | actives 0.39% (n = 330,000);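 active = inhibition of 50% or more; inactive = inhibition below 50%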
SKKanGAS inh: inhibitors of SKKanGAS S. pyogenes growth in kanamycin (SK-promoter or general growth effect). BacTiter-Glo, 6 h. inhibition, % at 7.5 µM. actives 1.3% (n = 300,000). AID 1662;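 active = mean replicate score, as percent of positive control median, at least 50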;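 note: strain carries kanamycin resistance gene driven by streptokinase promoter and grows in 40 µg/ml kanamycin; loss of luminescence reflects streptokinase promoter inhibition or plain growth inhibition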
TIM10 inh: inhibits growth of TIM10 yeast strain | S. cerevisiae TIM10 strain growth, BacTiter-Glo luminescence, 24 h | inhibition, % at 10 µM | actives 1.4% (n = 330,000);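 active = inhibition of 40% or more at the single tested concentration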;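 note: wild-type TIM10 isogenic control strain grown at permissive 25 °C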
tim23-1 inh: growth inhibitors of tim23-1 mutant yeast. S. cerevisiae tim23-1 growth, BacTiter-Glo luminescence, 24 h. inhibition, % at 20 µM. actives 1.3% (n = 330,000). AID 463212;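 active = growth inhibition of the mutant yeast at or above 50%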;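 note: temperature-sensitive mutant grown at 25 °C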
tim10-1 inh: tim10-1 yeast growth inhibition | S. cerevisiae tim10-1 ts strain growth, BacTiter-Glo, 24 h | inhibition, % at 20 µM | actives 2.2% (n = 330,000);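 active = inhibition of at least 40%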;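 note: mutant grown at 25 °C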
NALP1 inh: blocks the NALP1 inflammasome reconstituted in yeast. S. cerevisiae NALP1/ASC/caspase-1 growth, X-gal OD620, 72 h. inhibition, % at 10 µM. actives 0.61% (n = 280,000). AID 2071; in the data active = inhibition mostly above about 24%, no sharp cut-off; inactive = mostly below about 32%
tim10-1 confirm: confirmation of tim10-1 mutant yeast growth inhibitors; shares compounds with tim10-1 inh; S. cerevisiae tim10-1 ts strain growth, BacTiter-Glo, 24 h; inhibition, % at 20 µM; actives 56% (n = 7,400);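 active = inhibition of yeast growth at or above a set limit in either of two repeat tests at 20 µM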;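 note: tim10-1 mutant grown at permissive 25 °C to find synthetic lethal compounds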
tim10 confirm: confirmation of TIM10 yeast growth inhibitors | shares compounds with TIM10 inh | S. cerevisiae tim10 strain growth, BacTiter-Glo luminescence, 24 h | inhibition, % at 10 µM | actives 63% (n = 4,600) | AID 463215;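 active = inhibition of yeast growth at or above a set limit in either of two replicates at 10 µM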; note: this counterscreen used the strain with wild-type TIM10
tim23-1 conf: confirmation of tim23-1 mutant yeast growth inhibitors; shares compounds with tim23-1 inh; S. cerevisiae tim23-1 growth, BacTiter-Glo luminescence, 24 h; inhibition, % at 20 µM; actives 83% (n = 4,400); AID 463218;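 active = inhibition above about 39% in either of two replicate wells at 20 µM, limit read from the data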;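 note: temperature-sensitive tim23-1 mutant grown at 25 °C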
A number is an active result; 0 = inactive; ? = inconclusive; - = no result shown. Shown are actives, neighbours in structure and some others; about 4.9% of the full set was active somewhere.

SMILES	NLRP3 yeast inh	SKKanGAS inh	TIM10 inh	tim23-1 inh	tim10-1 inh	NALP1 inh	tim10-1 confirm	tim10 confirm	tim23-1 conf
COc1cccc(CN(C)C(=O)c2cc(COc3ccc(-n4cncn4)cc3)on2)c1	0	0	0	51	41	0	30	-	0
Oc1ccc(/C=C/c2nc(-c3ccccc3O)n(-c3ccccc3)n2)cc1	0	0	0	59	60	0	51	-	64
N#C/C(=C\c1ccccc1Br)C(=O)NC1CC1	0	0	66.7	83.7	54.1	0	60.5	83.4	81.8
Cc1cc(N)n2ncc(-c3ccc(Cl)cc3)c2n1	0	0	0	71	53	0	41	-	21
CCCC[C@@H]1CNCCN1CCc1cc(C(F)(F)F)cc(C(F)(F)F)c1	0	0	0	0	0	-	-	-	-
O=c1oc(/C=C/c2ccc([N+](=O)[O-])s2)nc2ccccc12	0	0	0	54	60	-	46	-	45
O=C(N/N=C/c1ccco1)c1ccccc1OCc1ccccc1Cl	0	0	42.2	50.6	43.9	0	41.4	37.6	48.2
COc1ccc(/C=C/c2ccncc2)c2ccccc12	0	0	0	0	0	-	-	-	-
CCC(C)N1CCC2(CC1)N=c1c(c3c4c5c(C)c(O)c3c(O)c1=NC(=O)C(C)=CC=C[C@H](C)[C@H](O)[C@@H](C)[C@@H](O)[C@@H](C)[C@H](OC(C)=O)[C@H](C)[C@@H](OC)C=CO[C@@](C)(O5)C4=O)N2 (stereo not given in full)	0	-	0	0	0	-	-	-	-
CCOC(=O)C1CCCN(C(=O)c2ccc(C)c(NC(=O)C3=C(C)OCCS3)c2)C1 (stereo not given)	0	0	0	0	0	0	-	-	-
O=C(Nc1ncc(Cc2cccc(Cl)c2Cl)s1)C1CCCO1 (stereo not given)	0	0	0	0	0	0	-	-	-
COCCN(C(=O)CCl)C(C(=O)NC1CCCCC1)c1ccccc1C (stereo not given)	0	0	47	50	55	0	44	0	53
CCC(=O)c1ccc(OCC(=O)Nc2cccc(S(=O)(=O)N3CCCCCC3)c2)cc1	0	-	0	0	0	-	-	-	-
N/C(=N\OC(=O)c1cccs1)c1ccc(Cl)cc1	0	0	84	82	69	-	53	84	91
CC(Oc1ccccc1)c1nnc(SCC(=O)NC2CC2)n1C (stereo not given)	0	0	0	0	0	0	-	-	-
CCOc1cccc(CNc2ccc(O)cc2)c1OCc1ccc(Cl)cc1	0	0	0	60.4	42.6	0	31.5	-	59.0
COc1ccc(C(=O)c2coc3ccc(OC(C)=O)cc23)cc1	0	0	0	0	0	0	-	-	-
Nc1nonc1-n1nnc(C(=O)N/N=C/c2cc(Br)ccc2O)c1CNc1ccccc1	0	108.2	48.5	50.5	61.3	0	0	53.8	54.0
COc1cccc(-c2nn(-c3ccccc3)cc2CO)c1	0	0	0	0	0	0	-	-	-
CCCN1CCC(NC(=O)Cc2cccc(C)c2)CC1	0	0	0	0	0	0	-	-	-
O=C(CNC(=O)C12CC3CC(CC(C3)C1)C2)OCc1cc(=O)n2cc(Br)ccc2n1	0	0	0	0	0	0	-	-	-
Nc1ccc(Br)c2cccnc12	0	0	0	0	0	0	-	-	-
COc1ccc(NC(=O)Cc2nnc(SCC(=O)Nc3ccc(F)cc3)n2C)cc1	0	0	0	0	0	0	-	-	-
CCCN(CCC)CCNS(=O)(=O)c1ccc2c(c1)CCN2C(=O)C1CCC1	0	0	0	0	0	0	-	-	-
O=C(COC(=O)c1cccs1)Nc1ccc(F)c(F)c1	0	-	0	0	0	-	-	-	-
SMILES	NLRP3 yeast inh	SKKanGAS inh	TIM10 inh	tim23-1 inh	tim10-1 inh	NALP1 inh	tim10-1 confirm	tim10 confirm	tim23-1 conf
CC(C)(Oc1ccc(Cl)cc1)C(=O)NCCN1C(=O)S/C(=C/c2cccnc2)C1=O	0	0	51	53	48	0	44	0	48
CCOC(=O)c1sc(=NC(=O)c2c(F)cccc2F)n(C)c1C	0	0	47	56	43	0	0	46	76
CCOC(=O)C1CCN(C2=NC(=O)/C(=C/c3ccc(Cl)cc3)S2)CC1	0	0	0	50.1	49.5	0	31.6	-	44.1
Cn1cccc1C(=O)NCC1CCCCC1	0	0	0	0	0	0	-	-	-
O=C(Nc1ccc(Cl)cc1)ON=C1CCCC1	0	0	82	64	43	94	0	0	41
O=C(COC(=O)Cc1c(Cl)cccc1Cl)Nc1ccc2[nH]c(=O)[nH]c2c1	0	0	0	0	0	-	-	-	-
Nc1nc(-c2ccccc2)nc(-c2ccccc2O)n1	0	0	0	0	0	-	-	-	-
COc1ccc(C(=O)NCCn2cc(SCC(=O)NCC3CCCO3)c3ccccc32)cc1OC (stereo not given)	0	0	0	0	0	0	-	-	-
O=C(OCn1ncc(Cl)c(Cl)c1=O)c1ccc(F)cc1	0	0	58.5	75.3	66.1	0	60.8	54.0	85.0
COc1ccc(/C=C/C=C2\N=C(SC)SC2=O)cc1	0	0	57	72	51	0	38	0	0
Cc1ccc(-c2cc(C(=O)N3N=C(C(F)F)CC3(O)C(F)F)c3ccccc3n2)cc1C (stereo not given)	0	0	0	51.7	50.1	0	0	-	0
O=c1[nH]c(CN2CCN(c3ccccn3)CC2)nc2c(Br)cc(Br)cc12	0	0	0	0	0	-	-	-	-
CCCOc1ccc(/C=c2\sc3ncnn3c2=O)cc1	0	0	0	0	0	0	-	-	-
CCOc1ccc(S(=O)(=O)N(CC(=O)N2CCC(C(N)=O)CC2)c2ccc(F)cc2)cc1	0	0	0	0	0	0	-	-	-
COCCNC(=O)/C(C#N)=C/c1ccccc1Br	0	0	76.2	79.0	72.3	0	74.2	68.5	76.5
O=C(NCCc1nccs1)C1CCC(=O)N(Cc2cccc(C(F)(F)F)c2)C1 (stereo not given)	0	0	0	0	0	0	-	-	-
CCN1c2ccccc2NC2C1C(C(C)=O)C(=O)N2c1ccc(Cl)cc1 (stereo not given)	0	0	52.4	69.3	61.9	0	52.7	39.5	50.5
O=C(Nc1nc2cc3c(cc2s1)OCCO3)c1cccs1	0	0	0	0	0	0	-	-	-
N/C(CC(=O)Nc1ccc(F)c(Cl)c1)=N\OC(=O)c1cccs1	0	0	81	73	54	0	37	86	83
Cc1ccc(NCc2nnc(SCC(N)=O)o2)c(C)c1	0	0	0	0	0	0	-	-	-
CCc1ccc(NC(=O)COC(=O)CC2CCCC2)cc1	0	-	0	0	0	-	-	-	-
CCN(CCn1cccn1)C(=O)CC1C(=O)NCCN1CCc1ccccc1 (stereo not given)	0	?	0	0	0	0	-	-	-
